Most compounds without a hit are left out; they make up all but 12% or so of the library.
G9a inh = G9a (human) methyltransferase inhibition; Q96KQ7; G9a H3K9 monomethylation, AlphaScreen, 2 h; Potency, µM (top dose mostly 102 µM), for inactives: top-dose activity, negative = inhibition, usual class: inhibitors; 8.8% of 350,000 active; AID 504332; note: potency is the fitted concentration of half-maximal effect; % is set by controls: 0 for no effect and ±100 for the full control effect; nearly all actives have a fitted effect of over 75% in size
Target sequence (Q96KQ7 913-1193 limits assumed): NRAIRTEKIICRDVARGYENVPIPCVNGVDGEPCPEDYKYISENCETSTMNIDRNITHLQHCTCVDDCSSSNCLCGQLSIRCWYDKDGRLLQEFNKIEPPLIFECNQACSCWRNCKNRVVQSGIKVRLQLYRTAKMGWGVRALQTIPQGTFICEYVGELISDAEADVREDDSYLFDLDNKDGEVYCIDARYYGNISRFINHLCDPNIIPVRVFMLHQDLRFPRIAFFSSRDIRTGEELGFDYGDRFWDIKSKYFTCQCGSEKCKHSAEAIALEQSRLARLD
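Methyltransferase reactions run at room temperature for 2 h (20 nM enzyme, 500 nM biotin-H3K9 peptide, 20 uM SAM) after a 15 min compound preincubation; product detected by AlphaScreen beads and anti-H3K9me1 antibody.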
BAZ2B block = blocks human BAZ2B. AlphaScreen BAZ2B-H3K14Ac peptide displacement. Potency, µM (top dose mostly 114 µM), inactives show at the highest dose activity change, negative = inhibition, most hits filed as inhibitors. AID 504333. Q9UIF8. 4.4% of 360,000 active; note: potency is the fitted concentration of half-maximal effect; % is set by controls: 0 for no effect and ±100 for the full control effect; nearly all actives have a fitted effect of over 60% in size
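AlphaScreen luminescence quantifies BAZ2B engagement of H3K14Ac peptide; the protein and biotinylated peptide are both at 50 nM final, buffer PBS pH 7.4 with 0.01% Tween-20, all steps at room temperature.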
HP1b binding inh = inhibitors of HP1-beta chromodomain binding to methylated histone tails; P83916; 0.56% of 390,000 active; AID 540317; Potency, µM (highest dose often 114 µM), without a hit: at the highest dose activity change, negative = inhibition, most hits filed as inhibitors; AlphaScreen HP1-beta / biotin-H3K9me3 peptide binding; note: potency is the fitted concentration of half-maximal effect; nearly all actives have a fitted effect of over 70% in size
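AlphaScreen: HP1-beta (50 nM) preformed 30 min with biotin-H3(1-18)K9me3 peptide (50 nM) in PBS pH 7.4, 0.01% Tween-20. Compound added for 30 min at RT, then streptavidin donor/nickel chelate acceptor beads (10 ug/mL) for 30 min.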
PI5P4K alpha inh = inhibitors of human PI5P4K alpha; AID 652105; 1.2% of 330,000 active; P48426; PI5P4Kalpha enzyme, ADP-Glo luminescence, 60 min; stronger effect = lower value; max response, %; active = max response of -50% or lower; inconclusive = between -30% and -50%; inactive = -30% or higher; note: value at the top dose of about 77 µM; % is set by controls: 0 for no effect and ±100 for the full control effect
Target sequence (P48426 whole entry, looked up): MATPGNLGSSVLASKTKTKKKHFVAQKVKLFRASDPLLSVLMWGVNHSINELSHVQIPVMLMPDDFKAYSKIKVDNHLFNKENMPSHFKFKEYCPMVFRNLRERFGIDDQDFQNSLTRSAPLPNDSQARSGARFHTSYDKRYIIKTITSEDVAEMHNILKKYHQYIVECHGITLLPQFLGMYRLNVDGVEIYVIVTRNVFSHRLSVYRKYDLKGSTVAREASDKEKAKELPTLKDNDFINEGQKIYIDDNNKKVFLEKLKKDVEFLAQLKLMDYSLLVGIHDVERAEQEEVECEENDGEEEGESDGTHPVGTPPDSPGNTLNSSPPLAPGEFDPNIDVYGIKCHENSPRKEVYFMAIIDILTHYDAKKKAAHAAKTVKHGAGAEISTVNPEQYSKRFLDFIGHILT
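Compounds were pin-transferred onto PI5P4Kalpha and substrate in HEPES pH 7.4 buffer with EGTA, CHAPS and 5% DMSO. ATP (5 microM final) started the reaction, which ran 60 minutes at room temperature before ADP-Glo detection.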
PLK1 PBD inh = PLK1 (human) polo-box domain binding inhibition | P53350 | Plk1 PBD binding of FITC phosphopeptide, fluorescence polarization | Potency, µM, inactives show max response, negative = inhibition, usual class: inhibitors | 2.8% of 360,000 active | AID 720504; note: potency is the fitted concentration of half-maximal effect; series mostly up to about 57 µM; % is set by controls: 0 for no effect and ±100 for the full control effect; nearly all actives have a fitted effect of over 65% in size
JMJD2A Tudor inh = blocks the human JMJD2A Tudor domain | AlphaScreen JMJD2A-Tudor / H3K4me3 peptide binding | Potency, µM (highest dose often 114 µM), inactives show at the top dose activity change, negative = inhibition, usual class: inhibitors | 4.4% of 390,000 active; note: potency is the fitted concentration of half-maximal effect; % is set by controls: 0 for no effect and ±100 for the full control effect; nearly all actives have a fitted effect of over 50% in size
Numbers without * were called inactive; ? = inconclusive; . = not tested or not shown; ! = not active in a repeat; [ ] = remark or other dose. Unless noted, calls come from the whole dose curve; as a rule, active = well fitted curve in the direction sought with a large enough effect; inconclusive = small, poorly fitted or top-dose-only effect, or another doubt; inactive = no such curve, though single readings can be large; an effect the other way counts as inactive or inconclusive.

SMILES	G9a inh	BAZ2B block	HP1b binding inh	PI5P4K alpha inh	PLK1 PBD inh	JMJD2A Tudor inh
NC(=O)CC[C@@H]1NC(=O)[C@@H]2CCCN2C(=O)c2cc([N+](=O)[O-])cc(I)c2NCCC[C@@H](C(=O)NC(CC(=O)O)C(N)=O)NC1=O (some centres not stated)	?	-3%	21%	-8	-1%	-12%
COc1ccc(NC(=O)CN(c2ccc(C)cc2)S(=O)(=O)c2cccs2)cc1	11%[59 µM]	.	42%	.	.	4%
O=C(CSc1ncn[nH]1)Nc1ccc(Cl)c(S(=O)(=O)N2CCOCC2)c1	50µM*	.	61%	6	-20%	-19%
COc1ccc(/C=N/Nc2nc(C)cc(=O)[nH]2)cc1OC	?	-25%	33%	2	-4%	25µM*
O=C(CSc1nnnn1-c1ccccc1)c1ccco1	50µM*	-9%	39%	-1	-24%	-25%
Cc1ccc(Cn2c(=O)c3ccccc3n3c(-c4cccc(O)c4)nnc23)cc1	-24%[59 µM]	1%	34%	.	.	-8%
Cc1ccc(CNC(=O)c2sc3nc4n(c(=O)c3c2C)CCCCC4)cc1	?	-33%	48%	.	.	-14%
COc1ccccc1CNC(=O)c1ccc2ccccc2n1	10%	79µM*	41%	2	-9%	-6%
Cc1ccc2nc(-c3ccc(C)o3)c(Nc3ccc4c(c3)OCO4)n2c1	.	.	19%	.	.	-26%
CCN(CC)C(=O)c1cccnc1	3%[12.7 µM]	.	.	.	.	.
NS(=O)(=O)c1ccc(NC(=O)c2c(Cl)cccc2Cl)cc1	1%[0.501 µM]	5%	-7%	?	21µM*	28µM*
Cc1ccc(NCc2ccc(O)c3ncccc23)cc1	5µM*	-25%	?	?	2.7µM*	8.9µM*
CSc1cccc(NC(=O)CN(C)S(=O)(=O)c2ccc3c(c2)n(C)c(=O)c(=O)n3C)c1	1µM*	-19%	34%	.	.	-15%
Cc1cccc(C(=O)Nc2ccc(C(=O)OCc3cc(=O)n4c(C)csc4n3)cc2)c1	5%[59 µM]	79µM*	62%	.	.	?
O=C(O)CCCCCN1C(=O)C(O)=C(C(=O)/C=C/c2ccccc2)C1c1ccccc1[N+](=O)[O-] (configuration not stated)	-6%[0.501 µM]	-17%	14%	?	34µM*	?
COc1ccc2nc(SCC(=O)NC(C)(C)C)[nH]c2c1	48%	-4%	13%	.	-2%	-17%
CCOC(=O)c1c(C)n(-c2ccc(C)cc2)c2ccc(OCC(O)CN3CCN(C)CC3)cc12 (configuration not stated)	50µM*	.	1%	-2	3%	?
CCOc1ccccc1N1CCN(S(=O)(=O)c2cc(C)ccc2OC)CC1	.	0%	18%	3	5%	-13%
O=C(O)c1cccc(N/N=C/c2ccc(-c3ccccc3)cc2)c1	25µM*	.	15%	1	?	-29%
C(=N\N1CCN(c2ccccn2)CC1)/c1ccccn1	?	-24%	-7%	1	-1%	-21%
COC(=O)c1cc2c(ccn2-c2ccc(F)cc2)n1CC(C)C	45µM*	?	-20%	.	0%	?
CC1CCCCC12NC(=O)N(CC(=O)OCC(=O)NC(=O)c1ccccc1)C2=O (configuration not stated)	-6%[12.7 µM]	2%	48%	-13	1%	-5%
S=C(NNc1cccc(Cl)c1)NC1CCCCC1	28µM*	35µM*	?	1	0%	8.9µM*
O=C(Nc1ccc([N+](=O)[O-])cc1)c1cccc([N+](=O)[O-])c1	.	.	.	9	-2%	.
Cc1cccc(N2CCN(S(=O)(=O)c3c(C)[nH]c(=O)[nH]c3=O)CC2)c1C	40µM*!	-2%	10%	.	-11%	-14%
SMILES	G9a inh	BAZ2B block	HP1b binding inh	PI5P4K alpha inh	PLK1 PBD inh	JMJD2A Tudor inh
Cn1nc(C(=O)Nc2cccc(C(F)(F)F)c2)c2c1-c1ccccc1S(=O)(=O)C2	-5%[59 µM]	1%	45%	.	.	1%
COc1ccccc1CNc1ncnc2ccc(-c3cccc(NS(C)(=O)=O)c3)cc12	5%[0.501 µM]	.	.	.	.	.
CCc1cccc(NC(=O)CSc2ncc3c(n2)-c2ccc(Cl)cc2N(Cc2ccccc2)S3(=O)=O)c1	-15%[59 µM]	-37%	-3%	.	.	-19%
CN1CCN(C(=O)c2cccc(-c3ccc4nncn4c3)c2)CC1	.	.	.	2	1%	.
CNC(=S)Nc1cc(S(=O)(=O)Nc2cc(Cl)ccc2Cl)ccc1N1CCCC1	50µM*	-38%	-8%	-22	?	?
COc1ccc(/C=N/NC(=O)/C(=C/c2ccccc2)CCO)cc1	37%[59 µM]	-1%	1%	-5	27µM*	79µM*
CC(C)=C1C2CCC1C1C(=O)N(c3ccc4c(c3)OCO4)C(=O)C21 (configuration not stated)	-7%[59 µM]	0%	27%	-8	0%	-2%
Cc1ccc2nc(/N=C(\N)NC(=O)N3c4ccccc4Sc4ccccc43)nc(C)c2c1	50µM*	-33%	-12%	2	9%	-26%
N/C(=N\OC(=O)/C=C/c1ccccc1)c1ccncc1	26%[59 µM]	-5%	18%	0	5%	-7%
COc1ccc(-c2ccc(CCC(=O)O)n2Cc2ccco2)cc1	.	?	-4%	-14	-9%	-30%
FC(F)(F)c1cc(CO[C@H]2CCCN[C@H]2c2ccccc2)cc(C(F)(F)F)c1	17%[12.7 µM]	.	.	.	.	.
CCCCOc1ccc(NC(=O)CSc2ccc(C(=O)O)cn2)cc1	-3%[59 µM]	0%	32%	.	.	-4%
COc1cccc2cc(C(=O)C3=C(O)C(=O)N(CCN4CCOCC4)C3c3ccc(C)o3)oc12 (configuration not stated)	32µM*	?	27%	-4	-12%	-16%
CN(C)c1ccc(/C=N/Nc2cccc(C(=O)O)c2)cc1	7.9µM*	?	31%	-7	3%	?
O=C(COC(=O)CNC(=O)c1ccc(Cl)cc1Cl)NC(=O)NCc1ccccc1	56µM*	2%	42%	6	-2%	0%
O=C(NCC(c1cccs1)S(=O)(=O)c1cccs1)c1cccc(F)c1 (configuration not stated)	-3%[59 µM]	0%	7%	.	.	6%
COC(=O)c1ccc2c(c1)C(C)(C)C(/C=C/c1ccccc1O)=[N+]2C	?	8.9µM*	?	.	51%	56µM*
COc1ccc(Br)c(Cn2c(C)c(C(=O)NCc3ccccc3C(F)(F)F)sc2=O)c1	.	.	.	3	-2%	.
Cc1c(C(=O)O/N=C(\N)c2ccccn2)cccc1[N+](=O)[O-]	32µM*	-27%	1%	-18	0%	11µM*
COc1ccc(S(=O)(=O)NC(C)C(=O)Nc2ccc3c(c2)OCO3)cc1OC (configuration not stated)	20%	-21%	24%	-6	-8%	-16%
O=C(/C=N/O)NCCCn1ccnc1	?	79µM*	29%	2	-1%	-17%
Clc1cccc(CN2CCc3c([nH]c4ccccc34)C2)c1	.	50µM*	?	12	27µM*	20µM*
FC(F)(Cl)c1nnc2ccc(Sc3ccccn3)nn12	25µM*	-20%	41%	5	21µM*	-1%
O=C(CNCc1ccccc1)NCCCN1CCCC1=O	22µM*	-13%	?	1	-6%	2µM*

Screens (PubChem BioAssay)
